Experimental data from PubChem BioAssay AID1159580 (chemical genetic matrix, 2015).
The whole screen tested about 5,500 compounds, of which about 2,000 (36%) were called active. About 18% were inconclusive and are not listed. Cut-off read from the data, not from the text of the source: active = normalized growth mostly below about 0.91 (no sharp cut-off); inconclusive = no clear call, values can overlap the other calls; inactive = mostly above about 0.92. Some of the results follow.

Assay: chemical genetic growth profiling, strain panel (AID 1159580);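 note: tested at 20 µM; growth read once vehicle control cultures reached saturation at 30 °C; 1 = growth at the plate median or of vehicle wells; lower values mean less growth of the strain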
Settings: growth OD
[1] = S. cerevisiae deletion strains, locus YDL101C, strain DUN1, stronger effect = lower value
[2] = S. cerevisiae deletion strains, locus YHR030C, strain SLT2, stronger effect = lower value

Measured: normalized growth

COc1cc(NC(=O)Nc2ccc(OC(F)(F)F)cc2)cc(C(F)(F)F)c1
inactive: S. cerevisiae deletion strains, locus YAL013W, strain DEP1, stronger effect = lower value 0.987 | S. cerevisiae deletion strains, locus YBR229C, strain ROT2, stronger effect = lower value 0.987 | [1] 0.997 | S. cerevisiae deletion strains, locus YDL134C, strain PPH21, stronger effect = lower value 1.01 | S. cerevisiae deletion strains, locus YDR150W, strain NUM1, stronger effect = lower value 0.971 | S. cerevisiae deletion strains, locus YEL061C, strain CIN8, stronger effect = lower value 0.961 | S. cerevisiae deletion strains, locus YGR078C, strain PAC10, stronger effect = lower value 0.984 | [2] 0.895 | S. cerevisiae deletion strains, locus YHR087W, strain rtc3, stronger effect = lower value 0.984 | S. cerevisiae deletion strains, locus YJL187C, strain SWE1, stronger effect = lower value 1.01 | S. cerevisiae deletion strains, locus YJR043C, strain POL32, stronger effect = lower value 0.999 | S. cerevisiae deletion strains, locus YJR075W, strain HOC1, stronger effect = lower value 1 | S. cerevisiae deletion strains, locus YLR039C, strain RIC1, stronger effect = lower value 0.895 | S. cerevisiae deletion strains, locus YLR058C, strain SHM2 (second series), stronger effect = lower value 1 | S. cerevisiae deletion strains, locus YLR085C, strain ARP6, stronger effect = lower value 0.951 | S. cerevisiae deletion strains, locus YLR262C, strain YPT6, stronger effect = lower value 0.968 | S. cerevisiae deletion strains, locus YML094W, strain GIM5, stronger effect = lower value 0.919 | S. cerevisiae deletion strains, locus YMR219W, strain ESC1, stronger effect = lower value 1.02 | S. cerevisiae deletion strains, locus YMR263W, strain SAP30, stronger effect = lower value 0.991 | S. cerevisiae deletion strains, locus YMR307W, strain GAS1, stronger effect = lower value 0.864 | S. cerevisiae deletion strains, locus YNL153C, strain GIM3, stronger effect = lower value 0.987 | S. cerevisiae deletion strains, locus YNL298W, strain CLA4 (second series), stronger effect = lower value 0.923 | S. cerevisiae deletion strains, locus YNL322C, strain KRE1, stronger effect = lower value 1.01 | S. cerevisiae deletion strains, locus YNR030W, strain Alg12, stronger effect = lower value 0.935 | S. cerevisiae deletion strains, locus YOL006C, strain TOP1, stronger effect = lower value 0.996 | S. cerevisiae deletion strains, locus YPL055C, strain LGE1, stronger effect = lower value 0.928 | S. cerevisiae deletion strains, locus YPL241C, strain CIN2, stronger effect = lower value 0.893 | S. cerevisiae deletion strains, locus YPR135W, strain CTF4, stronger effect = lower value 1 | S. cerevisiae strains, strain wild type, stronger effect = lower value 1.01

O=C(Nc1ccc(OC(F)(F)F)cc1)Nc1cncc(C(F)(F)F)c1
active: [2] 0.822 | S. cerevisiae deletion strains, locus YLR113W, strain HOG1, stronger effect = lower value 0.739 | S. cerevisiae deletion strains, locus YPL256C, strain CLN2, stronger effect = lower value 0.763
inactive: S. cerevisiae deletion strains, locus YAR019C, strain CDC15, stronger effect = lower value 0.987 | S. cerevisiae deletion strains, locus YBL105C, strain PKC1, stronger effect = lower value 0.995 | S. cerevisiae deletion strains, locus YBR135W, strain CKS1, stronger effect = lower value 0.989 | S. cerevisiae deletion strains, locus YBR136W, strain MEC1, stronger effect = lower value 0.994 | S. cerevisiae deletion strains, locus YBR160W, strain CDC28, stronger effect = lower value 0.993 | S. cerevisiae deletion strains, locus YDL017W, strain CDC7, stronger effect = lower value 0.995 | S. cerevisiae deletion strains, locus YDL028C, strain MPS1, stronger effect = lower value 0.991 | [1] 1.01 | S. cerevisiae deletion strains, locus YDL108W, strain KIN28, stronger effect = lower value 0.988 | S. cerevisiae deletion strains, locus YDL132W, strain cdc53, stronger effect = lower value 0.995 | S. cerevisiae deletion strains, locus YDL214C, strain PRR2, stronger effect = lower value 0.913 | S. cerevisiae deletion strains, locus YDR052C, strain DBF4, stronger effect = lower value 0.989 | S. cerevisiae deletion strains, locus YDR054C, strain cdc34, stronger effect = lower value 0.996 | S. cerevisiae deletion strains, locus YDR226W, strain ADK1, stronger effect = lower value 0.991 | S. cerevisiae deletion strains, locus YDR477W, strain SNF1, stronger effect = lower value 0.943 | S. cerevisiae deletion strains, locus YER123W, strain YCK3, stronger effect = lower value 0.884 | S. cerevisiae deletion strains, locus YER133W, strain GLC7, stronger effect = lower value 0.93 | S. cerevisiae deletion strains, locus YFL009W, strain cdc4, stronger effect = lower value 0.982 | S. cerevisiae deletion strains, locus YFL029C, strain CAK1, stronger effect = lower value 0.991 | S. cerevisiae deletion strains, locus YFR003C, strain YPI1, stronger effect = lower value 0.999 | S. cerevisiae deletion strains, locus YFR019W, strain FAB1, stronger effect = lower value 0.911 | S. cerevisiae deletion strains, locus YFR028C, strain CDC14, stronger effect = lower value 0.986 | S. cerevisiae deletion strains, locus YGR040W, strain KSS1, stronger effect = lower value 0.941 | S. cerevisiae deletion strains, locus YGR052W, strain FMP48, stronger effect = lower value 0.929 | S. cerevisiae deletion strains, locus YGR092W, strain DBF2, stronger effect = lower value 0.919 | S. cerevisiae deletion strains, locus YHR079C, strain IRE1, stronger effect = lower value 0.824 | S. cerevisiae deletion strains, locus YHR082C, strain KSP1, stronger effect = lower value 0.968 | S. cerevisiae deletion strains, locus YHR205W, strain SCH9, stronger effect = lower value 0.888 | S. cerevisiae deletion strains, locus YIL147C, strain SLN1, stronger effect = lower value 0.996 | S. cerevisiae deletion strains, locus YJL095W, strain BCK1, stronger effect = lower value 0.877 | S. cerevisiae deletion strains, locus YJL128C, strain PBS2, stronger effect = lower value 0.951 | S. cerevisiae deletion strains, locus YJL157C, strain FAR1, stronger effect = lower value 0.923 | S. cerevisiae deletion strains, locus YJR016C, strain ILV3, stronger effect = lower value 0.994 | S. cerevisiae deletion strains, locus YJR066W, strain TOR1 (second series), stronger effect = lower value 0.88 | S. cerevisiae deletion strains, locus YJR066W, strain TOR1, stronger effect = lower value 0.942 | S. cerevisiae deletion strains, locus YKL048C, strain ELM1, stronger effect = lower value 0.964 | S. cerevisiae deletion strains, locus YKL067W, strain YNK1, stronger effect = lower value 0.916 | S. cerevisiae deletion strains, locus YKL101W, strain HSL1, stronger effect = lower value 0.905 | S. cerevisiae deletion strains, locus YKL193C, strain SDS22, stronger effect = lower value 0.996 | S. cerevisiae deletion strains, locus YKL203C, strain TOR2, stronger effect = lower value 0.964 | S. cerevisiae deletion strains, locus YLR133W, strain CKI1, stronger effect = lower value 0.91 | S. cerevisiae deletion strains, locus YLR403W, strain SFP1, stronger effect = lower value 0.945 | S. cerevisiae deletion strains, locus YML070W, strain DAK1, stronger effect = lower value 0.89 | S. cerevisiae deletion strains, locus YMR001C, strain CDC5, stronger effect = lower value 0.998 | S. cerevisiae deletion strains, locus YMR205C, strain PFK2 (second series), stronger effect = lower value 0.927 | S. cerevisiae deletion strains, locus YMR277W, strain FCP1, stronger effect = lower value 0.992 | S. cerevisiae deletion strains, locus YNL006W, strain LST8, stronger effect = lower value 0.99 | S. cerevisiae deletion strains, locus YNL020C, strain ARK1, stronger effect = lower value 0.914 | S. cerevisiae deletion strains, locus YNL161W, strain CBK1, stronger effect = lower value 0.971 | S. cerevisiae deletion strains, locus YNL183C, strain NPR1, stronger effect = lower value 0.915 | S. cerevisiae deletion strains, locus YNL207W, strain RIO2, stronger effect = lower value 0.985 | S. cerevisiae deletion strains, locus YNL222W, strain SSU72, stronger effect = lower value 0.994 | S. cerevisiae deletion strains, locus YNL307C, strain MCK1 (second series), stronger effect = lower value 0.886 | S. cerevisiae deletion strains, locus YOL078W, strain AVO1, stronger effect = lower value 0.993 | S. cerevisiae deletion strains, locus YOL136C, strain PFK27, stronger effect = lower value 0.882 | S. cerevisiae deletion strains, locus YOR061W, strain CKA2, stronger effect = lower value 0.952 | S. cerevisiae deletion strains, locus YOR119C, strain RIO1, stronger effect = lower value 0.995 | S. cerevisiae deletion strains, locus YOR231W, strain MKK1, stronger effect = lower value 0.865 | S. cerevisiae deletion strains, locus YOR329C, strain SCD5, stronger effect = lower value 0.994 | S. cerevisiae deletion strains, locus YPL031C, strain PHO85, stronger effect = lower value 0.921 | S. cerevisiae deletion strains, locus YPL153C, strain RAD53, stronger effect = lower value 0.928 | S. cerevisiae deletion strains, locus YPL204W, strain HRR25, stronger effect = lower value 0.892 | S. cerevisiae deletion strains, locus YPL209C, strain IPL1, stronger effect = lower value 0.998 | S. cerevisiae deletion strains, locus YPR025C, strain CCL1, stronger effect = lower value 0.994 | S. cerevisiae deletion strains, locus YPR106W, strain ISR1, stronger effect = lower value 0.982 | S. cerevisiae deletion strains, locus YPR111W, strain DBF20, stronger effect = lower value 0.969 | S. cerevisiae deletion strains, strain NNK1, stronger effect = lower value 0.978 | S. cerevisiae deletion strains, strain TSCII, stronger effect = lower value 0.983
